# Reference: PubChem BioAssay (NCI)
# Compounds without any hit were thinned out: in the full panel of roughly 83,000, 20% have a hit.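 Testing used 96-well plates and a 48-hour single-concentration exposure. Example: -40 means 40% of the starting cells died.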 Values without a mark were called inactive. The source made the active and inactive calls. Rule for the calls: active = growth percent below 10; inactive = the rest.
# Columns and labels:
# Test in all cases: NCI-60 one-dose screen, 48 h (100 = growth as untreated, 0 = no growth, -100 = all killed)
# Details in all cases: 10 µM
# NCI-H23 lung = test system: NCI-H23 lung
# NCI-H226 lung = test system: NCI-H226 lung
# HOP-62 NSCLC = test system: HOP-62 NSCLC
# NCI-H460 lung = test system: NCI-H460 lung
# HOP-92 NSCLC = test system: HOP-92 NSCLC
# NCI-H522 lung = test system: NCI-H522 lung
# A549/ATCC NSCLC = test system: A549/ATCC NSCLC
# 786-0 renal = test system: 786-0 renal
# COLO 205 colon = test system: COLO 205 colon
# DU-145 prostate = test system: DU-145 prostate
# MDA-MB-231 breast = test system: MDA-MB-231 breast
# RXF 393 renal = test system: RXF 393 renal
# SF-268 CNS = test system: SF-268 CNS
# SF-295 CNS = test system: SF-295 CNS
# SF-539 CNS = test system: SF-539 CNS
# UACC-257 melanoma = test system: UACC-257 melanoma
# M14 melanoma = test system: M14 melanoma
# K-562 leukemia = test system: K-562 leukemia
SMILES,growth (NCI-H23 lung) [%],growth (NCI-H226 lung) [%],growth (HOP-62 NSCLC),growth (NCI-H460 lung),growth (HOP-92 NSCLC),growth (NCI-H522 lung),growth (A549/ATCC NSCLC) [%],growth (786-0 renal),growth (COLO 205 colon),growth (DU-145 prostate),growth (MDA-MB-231 breast),growth (RXF 393 renal) [%],growth (SF-268 CNS) [%],growth (SF-295 CNS),growth (SF-539 CNS),growth (UACC-257 melanoma),growth (M14 melanoma),growth (K-562 leukemia)
CC(C)C1=C(O)C2=C(C(=O)C1=O)[C@@]1(C)CCCC(C)(C)[C@@H]1CC2,65.8,83.5,70.6%,37.6%,53.6%,86.9%,62.1,78.7%,92.7%,81.6%,103%,84.3,63.4,43.3%,90%,78.7%,80.7%,–
COc1ccc(C2CC(c3cccs3)=NN2c2ccc(S(N)(=O)=O)cc2)cc1 (stereo not drawn),104,90.7,97.8%,84.2%,63.1%,69.6%,75.8,96.5%,-89.6% (active),102%,91.9%,93.6,97.6,95.8%,104%,30.5%,78.4%,67.6%
Cc1ccc(C(SCC(N)C(=O)O)(c2ccc(C)cc2)c2ccc(C)cc2)cc1 (stereo not drawn),18.3,64.1,-48.3% (active),3.09% (active),-15.3% (active),-66.2% (active),14.6,–,0.644% (active),-39% (active),1.37% (active),–,17.6,-13.8% (active),-29.7% (active),-18.5% (active),-74.5% (active),0.419% (active)
COc1ccc(C(=O)COc2cccc(/C=C3\Cc4ccccc4C3=O)c2)cc1,74.5,73.4,93.2%,111%,48.7%,56.6%,–,82.2%,124%,–,66.5%,–,77.2,87.1%,75.9%,83.5%,81.2%,80.5%
Cc1c(C(N)=O)sc2c1c(=O)n(Cc1ccccc1)c1nnc(-c3ccc(Br)cc3)n21,39,26.6,37.7%,4.4% (active),43.4%,47.9%,10.1,-15.5% (active),16.8%,31.7%,18.8%,15.9,29.4,15.8%,13.1%,-0.619% (active),-22.5% (active),–
O=C(N/N=C/c1ccc([N+](=O)[O-])cc1)c1ccccc1Nc1cccc(C(F)(F)F)c1,91.2,95.2,89.4%,115%,61%,88.8%,–,73%,131%,–,80.5%,–,98.4,105%,60.7%,95.5%,86.4%,107%
CC(C)=CCC/C(C)=C/CC/C(C)=C/CC/C=C(\C)CC/C=C(\C)CCC(=O)Nc1ccn(C2OC(CO)C(O)C2(F)F)c(=O)n1 (stereo not drawn),25.3,50.3,11.1%,6.85% (active),10.2%,26.1%,–,-11.2% (active),43.5%,–,65.2%,–,19.9,-41.3% (active),-22.3% (active),18.5%,2.42% (active),26.7%
Cc1ccc(C(C)C)c(O)c1NC(=O)OC(C)C,96.2,99.4,91.6%,102%,75.7%,84.8%,104,92.3%,99.6%,107%,106%,108,93.8,101%,–,91.7%,96.6%,114%
Cc1cc(Br)nnc1Br,106,87.2,91.8%,117%,128%,110%,109,104%,100%,121%,92.7%,120,107,111%,87.9%,133%,96.8%,99.5%
